# High-throughput results as filed in PubChem BioAssay.
# PI5P4Ka inh: qHTS for Inhibitors of phosphatidylinositol 5-phosphate 4-kinase (PI5P4K); Phosphatidylinositol 5-phosphate 4-kinase type-2 alpha (Homo sapiens), P48426; PI5P4Kalpha enzyme, ADP-Glo luminescence, 60 min; active compounds read low; max response, %; 330,000 tested, 1.2% active; AID 652105, 2013; active = max response of -50% or lower; inconclusive = between -30% and -50%; inactive = -30% or higher; also: value at the top dose of about 77 µM; % is scaled to controls: 0 for no effect and ±100 for the full control effect
#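 Luminescence from ADP-Glo served as readout of PI5P4Kalpha activity in a qHTS format. Reaction: enzyme, substrate, compound, ATP at 5 microM final, 60 min at RT.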
# Pin1 inhibitor: qHTS Assay to Find Inhibitors of Pin1. Peptidyl-prolyl cis-trans isomerase NIMA-interacting 1 (Homo sapiens), Q13526. Pin1 FP peptide displacement, HiFluor488, 10 min. AID 504891, 2011. Potency, µM (titrated, usually from 115 µM), for inactives: at the top dose activity, negative = inhibition, hits mostly inhibitors. 390,000 tested, 0.009% active; active = well fitted inhibition curve with a large enough effect in the polarisation, with a control signal flat, not every such curve was filed as active; inconclusive = small, poorly fitted or top-dose-only effect, or effect the other way, or a change in a side signal; inactive = no such curve, though single readings can be large or run the other way; the % refers to the polarisation; also: potency is read from the fitted curve at half-maximal effect; % is scaled to controls: 0 for no effect and ±100 for the full control effect
# Target sequence (Q13526 whole entry, looked up): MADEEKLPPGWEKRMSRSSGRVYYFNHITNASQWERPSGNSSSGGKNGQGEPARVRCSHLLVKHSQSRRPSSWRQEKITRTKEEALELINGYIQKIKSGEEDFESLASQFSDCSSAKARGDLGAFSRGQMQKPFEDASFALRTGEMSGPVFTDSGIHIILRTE
# PI4K2A block: qHTS for small molecular inhibitors of PI4K2A. Phosphatidylinositol 4-kinase type 2-alpha (Homo sapiens), Q9BTU6. purified PI4K2A, ADP-Glo luminescence, 1 h; active compounds read low. activity change, negative = inhibition, % at 76.9 µM. 420,000 tested, 0.13% active. AID 1346378, 2018; in the data active = activity change below about -50%; inconclusive = mostly about -30% to -49%;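 also: -100% = wells without enzyme as full effect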
#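 In this quantitative HTS, ADP production by PI4K2A was quantified luminescently after 1 h at ambient temperature; 100 microM adenosine served as plate-quality control.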
# Tb PFK inh-1: qHTS Assay to Find Inhibitors of T. brucei phosphofructokinase | 330,000 tested, 0.17% active | AID 485367, 2010 | T. brucei PFK, ADP-Glo luminescence | Potency, µM (highest dose often 57.5 µM), inactives show top-dose activity, negative = inhibition, actives largely listed as inhibitors | ATP-dependent 6-phosphofructokinase (Trypanosoma brucei brucei), O15648;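 also: potency is read from the fitted curve at half-maximal effect; 0% = uninhibited 1x PFK enzyme wells and -100% = no-enzyme wells; nearly all actives have a fitted effect of over 60% in size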
# Target sequence (O15648 whole entry, looked up): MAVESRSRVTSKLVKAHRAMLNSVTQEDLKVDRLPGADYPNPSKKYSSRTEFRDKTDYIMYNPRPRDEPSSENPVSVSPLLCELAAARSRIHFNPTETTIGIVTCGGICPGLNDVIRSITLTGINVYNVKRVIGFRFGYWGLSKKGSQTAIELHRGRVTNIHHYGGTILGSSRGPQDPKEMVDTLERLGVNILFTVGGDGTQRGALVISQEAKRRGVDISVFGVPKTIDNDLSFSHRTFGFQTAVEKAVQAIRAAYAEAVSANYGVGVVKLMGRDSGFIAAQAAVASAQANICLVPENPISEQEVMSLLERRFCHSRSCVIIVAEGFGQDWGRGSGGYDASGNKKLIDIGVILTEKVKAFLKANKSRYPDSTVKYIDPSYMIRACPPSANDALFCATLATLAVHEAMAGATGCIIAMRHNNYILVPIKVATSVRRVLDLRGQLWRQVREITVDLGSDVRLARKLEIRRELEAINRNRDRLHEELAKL
#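 Compounds were pin-transferred as a titration series up to 57 uM into substrate buffer (0.5 mM F6P, 0.1 mM ATP, pH 8.0), then 1.25 nM PFK was added and reactions ran 45 min before ADP-Glo detection.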
# PGK inhibitor: qHTS Assay to Find Inhibitors of Phosphoglycerate Kinase; Potency, µM (top dose mostly 57.5 µM), without a hit: top-dose activity change, negative = inhibition, actives largely listed as inhibitors; 380,000 tested, 0.043% active; PGK/GAPDH coupled, Kinase-Glo luminescence, 60 min; AID 602233, 2012; Phosphoglycerate kinase, glycosomal (Trypanosoma brucei brucei), P07378; also: potency is read from the fitted curve at half-maximal effect; % is scaled to controls: 0 for no effect and ±100 for the full control effect; nearly all actives have a fitted effect of over 60% in size
#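 Recombinant glycosomal PGK reaction used 1,3-bisphosphoglycerate generated in-well by GAPDH (100nM final) in 100mM TEA pH 7.6, 5mM MgCl2, 0.01% Tween-20. After 60 minutes at room temperature, ATP was read by Kinase-Glo Plus luminescence end-point.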
# TbPFK ATP: Tb PFK orthogonal confirmatory assay using ATP depletion (Kinase-Glo Plus) as an alternative measure of Tb PFK activity: Hit Validation; shares compounds with Tb PFK inh-1; Tb PFK enzyme, ATP depletion, Kinase-Glo Plus luminescence; Potency, µM (highest dose often 57.5 µM), for inactives: top-dose inhibition; 1,100 tested, 47% active; calls by dose curve; also: potency is read from the fitted curve at half-maximal effect; nearly all actives have a fitted effect of over 60% in size
# Tb PFK inh-2: Inhibitors of T. brucei phosphofructokinase: Hit Validation | shares compounds with Tb PFK inh-1 | purified T. brucei PFK, ADP-Glo luminescence, 45 min | 1,100 tested, 41% active | Potency, µM (highest dose often 57.5 µM), without a hit: top-dose activity change, negative = inhibition, hits mostly inhibitors;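 also: potency is read from the fitted curve at half-maximal effect; plate controls were full PFK enzyme control for no effect and no enzyme control for full effect; nearly all actives have a fitted effect of over 60% in size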
# Numbers without * were called inactive; i = inactive; ? = inconclusive; / = not tested or not shown; ! = not confirmed by another sample; [ ] = another dose, or the depositor's remark. This excerpt belongs to a sample that is enriched for hits. Unless noted, calls follow the shape of the dose curve; as a rule, active = well fitted curve in the direction sought with a large enough effect; inconclusive = small, poorly fitted or top-dose-only effect, or another doubt; inactive = no such curve, though single readings can be large; an effect the other way counts as inactive or inconclusive.
SMILES,PI5P4Ka inh,Pin1 inhibitor,PI4K2A block,Tb PFK inh-1,PGK inhibitor,TbPFK ATP,Tb PFK inh-2
O=C(CSc1nc(-c2ccc(F)cc2)nc2c1Cc1ccccc1O2)Nc1cccc(C(=O)O)c1,?,?,-3.0,?,?,?,?
CCc1nn2c(=O)cc(N3CCN(C)CC3)nc2s1,/,5.1%,/,/,/,/,/
O=C1Nc2ccccc2C(=O)C1(Cl)Cc1ccccc1 (stereo unspecified),-28.5,2.0%,-19.6,?,-2.0%,10.7µM*,13.5µM*
NC(CCCCCP(=O)(O)O)C(=O)O (stereo unspecified),/,/,-5.2,/,/,/,/
Oc1cc2c(cc1O)[C@H]1c3ccc(O)c(O)c3OC[C@@]1(O)C2,?,-8.7%,5.5,?,?,?,?
O=C(Cc1ccccc1)c1ccccn1,-23.2,?,-8.6,/,8.4%,/,/
Cc1ccc(NC(=S)Nc2ccc(Cl)c(Cl)c2)c(OC(F)F)c1,1.7,3.3%,8.4,5.36µM*,i,?,?
Cc1ccc(Cn2nc(C(=O)Nc3ccc(Br)cc3)cc2C)cc1,15.7,?,-16.4,10.0%,6.2%,/,/
C[C@H](NC(=O)C1CCN(S(=O)(=O)c2ccccc2)CC1)C(=O)NCc1ccc(Cl)c(Cl)c1,-0.6,-3.6%,-1.7,26.9µM*,8.3%,21.3µM*,?
O=C(c1cccs1)c1cn(Cc2ccccc2Cl)c2ccccc12,-5.3,6.0%,3.3,0.5%,-4.5%,/,/
N/C(Cc1ccc(Cl)c(Cl)c1)=N\OC(=O)c1cccs1,/,-11.2%,3.2,?,-0.5%,10.7µM*,?
CCc1ccc(NC(=O)Cn2c(=O)oc3cc(S(=O)(=O)NCc4ccccc4)ccc32)cc1,/,?,2.7,/,9.5%,/,/
CNC(=S)NNC(=O)c1cccn(Cc2ccc(Cl)c(Cl)c2)c1=O,/,3.1%,7.3,8.49µM*,0.7%,2.69µM*,8.49µM*
COc1cc(CC(C)N)cc2c1OCO2 (stereo unspecified),/,/,i,/,/,/,/
O=C1NC(c2ccc(Cl)c([N+](=O)[O-])c2)Nc2ccccc21 (stereo unspecified),3.5,-2.1%,-2.9,21.3µM*,-6.6%,23.9µM*,13.5µM*
Cc1cc(C(=O)COC(=O)c2cc(Cl)c(O)c(Cl)c2)c(C)n1C,-64.2*,?,-7.2,16.9µM*,-15.8%,?,-18.2%
Cc1cc(F)ccc1NCc1ccc([N+](=O)[O-])cc1,12.0,-9.2%,22.2,?,-9.6%,?,?
COP(=O)(OC)C(C)NC(=O)OCc1ccccc1 (stereo unspecified),/,/,2.6,/,/,/,/
CCN1/C(=C/C=C/c2oc3ccc(-c4ccccc4)cc3[n+]2CC)Oc2ccc(-c3ccccc3)cc21,-57.1*,-173.6%,4.0,?,-12.3%,-27.1%,?
N[C@@H](Cc1ccc(Oc2cc(I)c(O)c(I)c2)c(I)c1)C(=O)O,/,/,-15.3,/,/,/,/
Cc1ccc(Cn2cccc(C(=O)Nc3ccc4c(c3)OCCO4)c2=O)cc1,/,12.1%,1.8,/,-6.5%,/,/
CCc1cc(OC)c(C[C@H](C)N)cc1OC,/,/,i,/,/,/,/
O=C(CC1SC(=O)N(c2ccccc2)C1=O)Nc1ccc(Br)cc1 (stereo unspecified),-13.3,-4.3%,4.0,19µM*,2.0%,?,?
Cc1nnc(NC(=O)c2cccn(Cc3ccccc3F)c2=O)s1,/,-2.1%,-2.8,/,-8.0%,/,/
Cc1ccccc1Cn1cccc(C(=O)Nc2nc3ccccc3s2)c1=O,/,15.5%,-8.8,/,-5.2%,/,/
SMILES,PI5P4Ka inh,Pin1 inhibitor,PI4K2A block,Tb PFK inh-1,PGK inhibitor,TbPFK ATP,Tb PFK inh-2
O=C1C=C(c2ccccc2)C(=O)N1Nc1ccccc1,-16.7,-2.9%,17.3,23.9µM*,5.7%,21.3µM*,?
Fc1ccc(NC(=S)Nc2ccccc2OC(F)F)cc1Cl,19.9,-8.2%,-2.4,?,-3.7%,17.6%,-27.0%
O=C(CSc1nnc(CNc2ccc(F)cc2)o1)N1CCN(C(=O)c2ccco2)CC1,/,-1.7%,-2.9,?,4.2%[11.5 µM],15.1µM*,23.9µM*
CCOC(=O)CN(C(=O)CSc1nnc(CNc2ccc(F)cc2)o1)c1ccccc1,5.9,-5.8%,-0.7,23.9µM*,i,13.5µM*,26.9µM*
CCOC(=O)CC[C@@H]1CC[C@]2(CCCN(Cc3cccnc3)C2)O1,/,/,-1.3,/,/,/,/
CCCCCCCCCC(=O)O[C@H]1CC[C@H]2[C@@H]3CCC4=CC(=O)CC[C@@H]4[C@H]3CC[C@]12C,/,/,-2.0,/,/,/,/
CCN(CC)c1ccc(NC(=O)CSc2ccsc2[N+](=O)[O-])c(C)c1,?,?,-4.6,?,-9.7%,?,-26.8%
CN1CCc2cccc3c2[C@H]1Cc1ccc(O)c(O)c1-3,-56.5*!,?,-2.5,1.9µM*,-1.8%,2.69µM*,6.75µM*
Cc1c(Br)c([N+](=O)[O-])nn1CC(=O)Nc1ccc2nc3n(c(=O)c2c1)CCCC3,-9.4,-5.5%,3.0,?,-8.5%,23.9µM*,?
CCOC(=O)NC(C)(C)Cc1ccc(Cl)cc1,/,/,1.3,/,/,/,/
O=C(NCC1CCN(Cc2cccc(Cl)c2)CC1)Nc1ccc(Cl)cc1,4.1,-2.9%,-4.2,?,-3.7%,?,?
O=C(N/N=C/C=C/c1ccc([N+](=O)[O-])cc1)C1COc2ccccc2O1 (stereo unspecified),-5.9,-7.9%,5.4,12µM*,9.0%,13.5µM*,23.9µM*
Cc1cc(C)c2c(=O)n(CC(=O)NC3CCCC3)sc2n1,-64.2*,-3.8%,9.2,6.01µM*,-4.5%,?,5.36µM*
N#Cc1c(F)cccc1NCc1cccnc1,-5.4,-15.5%,2.3,?,9.4%,?,-9.1%
CCOC(=O)C/C(C)=N/NC(=O)CNc1cccc(Cl)c1C,7.6,-5.8%,0.0,23.9µM*,9.8%,16.2%,-4.4%
O=C(O)C(Cc1ccccc1)N1C(=O)/C(=C/C=C/c2ccco2)SC1=S (stereo unspecified),-98.8*,?,-27.5,?,12.6µM*,21.3µM*,?
